Screening results deposited in PubChem BioAssay by several laboratories.
Tat export inh: E. coli Tat transport inhibition; AID 488895; E. coli MC4100 TorA-mCherry Tat export, fluorescence; inhibition, % at 10 µM; hit rate 0.036% among 340,000;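 active = mean replicate inhibition at least 50% and at least half of replicates individually reaching 50%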;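 also: exported cargo escapes ClpAP degradation while cytoplasmic cargo is degraded and loses fluorescence; 0% = median of neutral control wells and 100% = median of NaSCN control wells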
AddAB inh: less growth of phage-infected E. coli with AddAB; E. coli expressing H. pylori AddAB, absorbance growth; inhibition, % at 11.9 µM; hit rate 0.29% among 330,000; AID 435030; in the data active = inhibition above about 12%;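 also: 0% = vehicle wells of infected cells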
E coli growth-1: blocks Escherichia coli growth; OD600, 23 h; stronger effect = lower value; OD600 absorbance (concentration not given with the values); AID 1053175; hit rate 0.21% among 330,000;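 active = OD600 absorbance below the run mean of sample wells minus 3.6 SD, in any replicate, cut at about 0.56 in these data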
phage Ecoli inh: E. coli growth loss with phage present | growth absorbance | inhibition, % at 11.9 µM | hit rate 0.26% among 360,000 | AID 651602; in the data active = inhibition above about 11%
E coli growth-2: bacterial growth inhibition, counter-screen for AddAB inhibitors. E. coli V3065 growth, OD600 absorbance, 18 h. inhibition, % at 11.9 µM. hit rate 0.27% among 330,000. AID 449728;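 active = inhibition above the campaign's mean inhibition across all tested compounds plus 3 SD, cut at about 9.9% in these data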;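 also: uninfected addAB+ strain grown without phage in ampicillin broth; 0% = DMSO wells and 100% = ciprofloxacin 0.95 µg/ml wells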
RecBCD conf: confirmation: growth loss of phage-infected RecBCD+ E. coli (RecBCD inhibitor screen); hit rate 45% among 890; shares compounds with phage Ecoli inh; inhibition, % at 11.9 µM; AID 651982; E. coli V66 + T4 2- phage, growth OD;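 active = mean inhibition over triplicates exceeding the hit threshold derived in the original primary screen, cut at about 11% in these data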
Ecoli viability: inhibits E. coli viability, flagging RecBCD hits as nonselective; shares compounds with phage Ecoli inh; AID 651983; absorbance (OD) growth; hit rate 29% among 890; inhibition, % at 11.9 µM; in the data active = inhibition above about 20%;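 also: E. coli strain V66 grown with compound alone and no phage infection; 0% = bacteria with DMSO vehicle only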
AddAB counter: growth loss of phage-infected AddAB E. coli, RecBCD counter-screen. shares compounds with phage Ecoli inh. E. coli expressing H. pylori AddAB + T4 phage, OD growth; gene 2 mutant T4, recBCD-deleted host. inhibition, % at 11.9 µM. hit rate 45% among 890. AID 651984;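 active = mean inhibition above the solvent-only control wells' mean plus 3 SD, cut at about 22% in these data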;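 also: higher means less bacterial growth from phage killing when AddAB is blocked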
The depositor's hits bear a star; . = no result shown. In the library only some 0.5% were active in any assay of this set; here they are far more common.

SMILES	Tat export inh	AddAB inh	E coli growth-1	phage Ecoli inh	E coli growth-2	RecBCD conf	Ecoli viability	AddAB counter
O=C(Oc1c(Br)cc([N+](=O)[O-])cc1Br)c1cccnc1	22.1	9.7	0.484*	12.6*	5.9	14.0*	17.2	17.8
O=C(Nc1cccc2ccccc12)c1ccc([N+](=O)[O-])o1	-13.2	4.9	0.624	3.1	7.9	.	.	.
CCN1CCN(C(=O)C2=CC(c3ccc(C)cc3)=NS(=O)(=O)N2C)CC1	6.3	-0.3	0.754	12.1*	-0.1	-3.4	-2.0	-2.8
Cc1ccc(NC(=O)CSc2ccc(-c3ccccn3)nn2)cc1	7.3	9.4	0.664	10.3	4.0	.	.	.
Cc1nccn1CCc1n[nH]c(=S)n1Cc1ccccc1	3.6	2.4	0.633	1.8	0.9	.	.	.
CC(C)(C)c1nnc(NN=Cc2ccccc2O)n(N)c1=O	.	.	0.624	.	.	.	.	.
CCNC(=O)CC1SC(=NN=C(C)c2ccccc2)NC1=O (configuration not stated)	.	.	0.664	.	.	.	.	.
C[C@@H]1Cc2c(O)c(O)cc(O)c2C(=O)O1	2.5	4.4	0.772	.	-1.7	.	.	.
O=C1NCC(Cc2cccc3ccccc23)N(CC2(c3ccccc3)CC2)C1=O (configuration not stated)	.	.	0.67	.	.	.	.	.
Cc1ccc(S(=O)(=O)CC(=O)Nc2ncc([N+](=O)[O-])s2)cc1	4.1	0.2	0.639	-0.9	-2.5	.	.	.
CC1CN(C(C)CO)C(=O)c2cccc(NC(=O)C3CC3)c2OC1CN(C)Cc1ccc(Oc2ccccc2)cc1 (configuration not stated)	.	.	0.721	.	.	.	.	.
C=CCN=c1scc(-c2ccco2)n1/N=C/c1ccc(O)c(O)c1O	11.4	5.9	.	10.9*	6.6	6.0	7.1	3.0
COc1cc(C2Nc3cc(Cl)c(S(N)(=O)=O)cc3S(=O)(=O)N2)cc(OC)c1OC (configuration not stated)	-2.1	0.7	0.753	3.8	4.8	.	.	.
O=[N+]([O-])c1ccc(N2CCN(Cc3ccccc3)CC2)c2c1no[n+]2[O-]	.	.	.	11.6*	.	8.4	9.9	42.3*
Cc1ccc(CC(=O)Nc2ncc([N+](=O)[O-])s2)cc1	-15.1	6.3	0.557	12.8*	8.8	8.8	9.2	-2.5
O=C(Nc1ccccn1)C(c1ccccc1)c1ccccc1	.	.	.	11.9*	.	-5.1	-4.6	-2.8
O=C1c2ccccc2NC(c2ccc(-c3cccc(F)c3)o2)N1O (configuration not stated)	2.9	8.9	0.658	12.3*	9.0	3.4	3.9	4.5
CCOC(=O)CCC(=O)O[C@H]1[C@H](O[C@@H]2[C@@H](C)[C@H](O[C@H]3C[C@@](C)(OC)[C@@H](O)[C@H](C)O3)[C@@H](C)C(=O)O[C@H](CC)[C@@](C)(O)[C@H](O)[C@@H](C)C(=O)[C@H](C)C[C@@]2(C)O)O[C@H](C)C[C@@H]1N(C)C	18.6	24.9*	.	26.3*	22.1*	13.7*	15.1	9.3
CCN(CC)S(=O)(=O)c1cccc(NC(=O)Nc2cccc(C(F)(F)F)c2)c1	13.1	9.4	0.64	11.3*	6.9	2.0	4.3	2.0
C/C(C=NNC(=O)c1ccncc1)=C\c1ccco1	.	.	0.65	.	.	.	.	.
COC(=O)c1ccc(C=Cc2c(-c3ccc(OC)cc3)oc3ccc(N4CCOCC4)cc23)cc1	.	.	0.658	.	.	.	.	.
COc1cc(C=CC(=O)N2CCN(CC(O)COc3ccccc3)CC2)cc(OC)c1OC (configuration not stated)	.	.	0.683	.	.	.	.	.
O=C(NCCc1ccccc1)C1CC=CC2CCN(C3CCCCC3)C(=O)C21 (configuration not stated)	.	.	0.66	.	.	.	.	.
CCc1ccc(NC(=O)NNC(=O)c2ccc3ccccc3c2O)cc1	-7.2	.	0.702	13.1*	.	9.0	9.8	8.5
O=C(Nc1ccc(F)cc1)Nc1cc(OCC(F)(F)F)cc(OCC(F)(F)F)c1	-6.2	3.7	0.676	11.5*	2.6	1.6	2.9	5.8
SMILES	Tat export inh	AddAB inh	E coli growth-1	phage Ecoli inh	E coli growth-2	RecBCD conf	Ecoli viability	AddAB counter
O=C(NNC(=S)NC(=O)c1ccco1)c1ccc(NC(=O)c2ccccc2)cc1	-8.5	0.6	0.575	-0.3	3.4	.	.	.
Cc1ccnc(NC(c2ccccc2)c2ccc3cccnc3c2O)c1 (configuration not stated)	-3.1	.	0.721	17.1*	.	8.7	13.7	14.7
CC(C)(C)c1nnc(N/N=C/c2cc(Br)ccc2O)n(N)c1=O	-19.8	12.0	.	11.6*	3.5	6.4	10.4	27.7*
O=C(NCc1ccccc1)C(=O)NCC1OCCN1S(=O)(=O)c1cccs1 (configuration not stated)	-5.2	-1.4	0.679	2.2	0.0	.	.	.
Cc1nccn1Cc1ccccc1	7.2	-0.6	0.696	100.2*	2.2	0.3	0.8	-0.5
C#CCNC(=O)C1=CC(C2CCCCC2)CC(OCCCCO)O1 (configuration not stated)	.	.	0.724	.	.	.	.	.
CCC[C@@H](CN1CCC[C@H]1CN1C(N)=NC[C@@H]1Cc1ccccc1)N1C[C@@H](Cc2ccccc2)N(CCc2ccc(Cl)c(Cl)c2)C1=N	2.5	2.4	.	4.2	3.1	.	.	.
Nc1nc(N)nc(-c2ccc([N+](=O)[O-])o2)n1	-7.7	.	0.506*	103.0*	.	63.9*	88.8*	98.4*
Cc1ccc2ccc(C(Nc3ccccc3)c3ccc(Cl)cc3)c(O)c2n1 (configuration not stated)	.	.	.	11.8*	.	0.9	2.8	2.4
Cc1ccc(NC(=O)c2cc(S(=O)(=O)N3CCOCC3)cn2C)cc1F	-9.8	1.5	0.725	28.9*	1.1	-3.1	-2.7	-8.4
FC(F)(F)c1cccc(NC(=S)NC2CCCC2)c1	1.3	6.2	0.619	8.3	3.3	.	.	.
Oc1ccc(N=Nc2ccc3c(c2)OCCO3)c2cccnc12	1.9	7.5	0.73	15.0*	5.9	7.0	8.6	8.0
Cn1ccnc1SCC(=O)c1ccc(O)cc1	3.8	0.4	0.686	0.6	-0.8	.	.	.
CN=c1scc(-c2cccs2)n1/N=C/c1ccc(O)c(O)c1O	1.7	10.7	.	13.2*	9.6	5.3	6.3	8.1
COc1cc(/C=C/C(=O)O)ccc1O	3.7	2.7	0.774	2.2	0.7	.	.	.
O=C(Nc1cccnc1)c1ccco1	-8.3	1.3	0.651	0.5	0.1	.	.	.
CC(=NNc1nc2ccccc2o1)c1ncccn1	-16.8	.	.	30.3*	.	28.9*	36.2*	19.9
CN1CCN(C(=O)C2=CC(c3ccc(C(F)(F)F)cc3)CC(OCc3ccc(CO)cc3)O2)CC1 (configuration not stated)	.	.	0.656	.	.	.	.	.
Cc1ccc(C(=O)NNC(=O)c2cc3ccccc3cc2O)cc1	-11.4	10.6	0.662	6.8	-0.5	.	.	.
